The entries come from a sample that favours hits as a whole.
miR122 inh: miR-122 sensor activation; Huh7 psiCHECK-miR122 Renilla luciferase sensor, 48 h; activation, % at 12.5 µM; 340,000 tested, 0.14% active; AID 623901;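 active means mean activation of 30% or more, with every replicate also reaching 30%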;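 further: 0% = median of neutral control wells and 100% = median of positive control wells; higher luciferase signal means stronger suppression of miR-122 activity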
* hit, by the source's call.

SMILES	miR122 inh
C[C@H]1CN([C@@H](C)CO)S(=O)(=O)c2ccc(C#Cc3cccc(F)c3)cc2O[C@H]1CN(C)C(=O)CN1CCOCC1	1
CCC(=O)N(C)C[C@@H]1Oc2cc(-c3cccc(C#N)c3)ccc2S(=O)(=O)N([C@@H](C)CO)C[C@@H]1C	2
C[C@@H]1CN([C@@H](C)CO)C(=O)c2cccc(N(C)C)c2O[C@@H]1CN(C)Cc1ccc(C(=O)Nc2ccccc2N)cc1	-109
CC(C)C#Cc1ccc2c(c1)O[C@H](CN(C)C(=O)NC(C)C)[C@@H](C)CN([C@H](C)CO)S2(=O)=O	-88
Cc1ccc(-c2cnc3c(c2)C(=O)N([C@@H](C)CO)C[C@H](C)[C@@H](CN(C)C(=O)c2ccncc2)O3)cc1	0
COCC(=O)N(C)C[C@H]1Oc2ncc(C#Cc3ccncc3)cc2C(=O)N([C@H](C)CO)C[C@@H]1C	-7
O=C(C1CCCCC1)N1C[C@@H]2[C@H](c3ccccc31)[C@H](CO)N2Cc1ccccc1Cl	40*
COc1ccccc1-c1ccc2c(c1)O[C@@H](CN(C)S(=O)(=O)c1ccc(C)cc1)[C@H](C)CN([C@H](C)CO)S2(=O)=O	0
COc1cccc(-c2cnc3c(c2)C(=O)N([C@@H](C)CO)C[C@@H](C)[C@H](CN(C)Cc2ccccc2)O3)c1	-7
Cn1ncc2c(O/N=C(\N)c3ccc(C(F)(F)F)cc3)ncnc21	33*
CCC(=O)N(C)C[C@@H]1Oc2cc(C#C[C@H](C)O)ccc2S(=O)(=O)N([C@@H](C)CO)C[C@@H]1C	1
CO[C@H]1CN(C)C(=O)c2ccc(NC(=O)Nc3ccc(Cl)cc3)cc2OC[C@@H](C)N(C)C[C@H]1C	-1
COc1ccccc1-c1cnc2c(c1)C(=O)N([C@H](C)CO)C[C@@H](C)[C@H](CN(C)Cc1ccccc1)O2	-5
COC(=O)C[C@H]1CC[C@H]2[C@H](COc3ccc(NS(=O)(=O)c4ccc(F)cc4)cc3C(=O)N2C)O1	37*
C[C@H](CO)N1C[C@H](C)[C@H](CN(C)C(=O)Nc2ccc3c(c2)OCO3)Oc2ncc(-c3cccc(C(F)(F)F)c3)cc2C1=O	33*
COc1ccc(-c2cnc3c(c2)C(=O)N([C@H](C)CO)C[C@@H](C)[C@H](CN(C)C(=O)Cc2ccccc2)O3)cc1	3
COCC(=O)N(C)C[C@H]1Oc2ncc(C#Cc3ccccc3OC)cc2C(=O)N([C@H](C)CO)C[C@@H]1C	4
C[C@H](CO)N1C[C@H](C)[C@@H](CN(C)CC2CCOCC2)Oc2ncc(C#CCC3CCCC3)cc2C1=O	0
C[C@H](CO)N1C[C@H](C)[C@H](CN(C)C(=O)Nc2ccc(F)cc2)Oc2ncc(-c3cccnc3)cc2C1=O	6
C[C@@H]1CN([C@H](C)CO)C(=O)c2cc(-c3cccc(C#N)c3)cnc2O[C@H]1CN(C)Cc1ccccc1	-3
CO[C@@H]1CN(C)C(=O)c2ccc(NC(=O)Nc3ccc(Cl)cc3)cc2OC[C@H](C)N(C)C[C@H]1C	-4
Cc1ccc(S(=O)(=O)N(C)C[C@H]2Oc3ncc(C#CCC(C)C)cc3C(=O)N([C@H](C)CO)C[C@@H]2C)cc1	-54
C[C@@H]1CN([C@@H](C)CO)C(=O)c2cc(C#CC3(O)CCCC3)cnc2O[C@H]1CN(C)C(=O)Cc1ccccc1	-4
Cc1nn(Cc2ccc(Cl)c(Cl)c2)c(C)c1NC(=O)c1sc2ccccc2c1Cl	32*
CNC[C@H]1Oc2cc(C#CC3CCCCC3)ccc2S(=O)(=O)N([C@H](C)CO)C[C@@H]1C	42*
SMILES	miR122 inh
C[C@@H](O)C#Cc1ccc2c(c1)O[C@H](CN(C)C)[C@@H](C)CN([C@@H](C)CO)S2(=O)=O	3
CCOc1ccc(-c2cc(N)n(S(=O)(=O)c3ccc(OC)c(OC)c3)n2)cc1	-92
C[C@H](CO)N1C[C@H](C)[C@H](CN(C)C(=O)c2cccc(F)c2)Oc2ncc(/C=C/c3ccccc3)cc2C1=O	-3
CCCN1C[C@@H](C)[C@@H](OC)CN(C)C(=O)c2ccc(NC(=O)COC)cc2OC[C@@H]1C	1
C=CCc1ccccc1OCC(O)CN1CCN(CCN2C(=O)c3cccc4cccc(c34)C2=O)CC1 (stereo not drawn)	46*
COc1cccc(NC(=O)N(C)C[C@H]2Oc3ncc(C#Cc4cccnc4)cc3C(=O)N([C@@H](C)CO)C[C@@H]2C)c1	5
COc1cccc(CN(C(=O)Cc2c[nH]c3ccccc23)C(C(=O)NC2CCCCC2)c2cccs2)c1 (stereo not drawn)	-240
Cc1noc(C)c1S(=O)(=O)N(C)C[C@@H]1Oc2c(NC(=O)c3cnccn3)cccc2C(=O)N([C@@H](C)CO)C[C@@H]1C	-166
C[C@@H]1CN([C@@H](C)CO)S(=O)(=O)c2ccc(/C=C/c3ccccc3)cc2O[C@@H]1CN(C)Cc1cccnc1	-5
CCC(=O)N(C)C[C@H]1Oc2ncc(C#Cc3ccc(OC)cc3)cc2C(=O)N([C@H](C)CO)C[C@@H]1C	9
CCCNC(=O)N(C)C[C@H]1Oc2cc(Br)ccc2S(=O)(=O)N([C@H](C)CO)C[C@H]1C	-10
COc1ccccc1C(=O)Nc1ccc2c(c1)C(=O)N(C)[C@H]1CC[C@H](CC(=O)NCc3ccc(Cl)c(Cl)c3)O[C@@H]1CO2	-139
CC(C(=O)OCC(=O)Nc1ncc(Cl)cc1Cl)N1C(=O)c2ccccc2C1=O (stereo not drawn)	36*
COc1cccc(-c2cnc3c(c2)C(=O)N([C@H](C)CO)C[C@H](C)[C@H](CN(C)C(=O)CC2CC2)O3)c1	-16
Cc1noc(C)c1NC(=O)N(C)C[C@@H]1Oc2cc(C#CCC(C)C)ccc2S(=O)(=O)N([C@@H](C)CO)C[C@@H]1C	4
C[C@@H]1CN([C@H](C)CO)C(=O)c2cc(/C=C/c3ccccc3)cnc2O[C@@H]1CN(C)C(=O)C1CCOCC1	-1
CCCC#Cc1ccc2c(c1)O[C@H](CN(C)S(C)(=O)=O)[C@H](C)CN([C@H](C)CO)S2(=O)=O	-16
C[C@H](CO)N1C[C@H](C)[C@@H](CN(C)Cc2ccc3c(c2)OCO3)Oc2c(NC(=O)Nc3ccccc3)cccc2C1=O	-95
O=S(=O)(c1ccc(F)cc1)N1C[C@H]2[C@@H](c3ccccc31)[C@@H](CO)N2Cc1ccc2c(c1)OCO2	-100
Clc1ccc(CSc2nnc(-c3ccncc3)o2)c(Cl)c1	33*
CCCN(C)C[C@H]1Oc2cc(C#CCN(C)C)ccc2S(=O)(=O)N([C@@H](C)CO)C[C@H]1C	-4
CNC[C@@H]1Oc2cc(C#CCC3CCCC3)ccc2S(=O)(=O)N([C@@H](C)CO)C[C@@H]1C	2
CC(=O)N(C)C[C@H]1Oc2cc(C#CC3(O)CCCC3)ccc2S(=O)(=O)N([C@H](C)CO)C[C@H]1C	-3
CC(=O)N(C)C[C@@H]1[C@@H](c2ccc(-c3cccnc3)cc2)[C@H](CO)N1C(=O)C1CC1	-258
C[C@@H]1CN([C@@H](C)CO)C(=O)c2cc(-c3cccc(F)c3)cnc2O[C@@H]1CN(C)C(=O)c1cccc(F)c1	5
O=C(COc1ccc(/C=N/NS(=O)(=O)c2ccccc2)cc1)Nc1ccc(F)cc1	36*
CCn1nc(C)cc1-c1nnc(Sc2ncc([N+](=O)[O-])s2)n1C	45*
C[C@H](CO)N1C[C@H](C)[C@H](CN(C)CC2CCCCC2)Oc2c(NC(=O)C3CCOCC3)cccc2C1=O	-104
COc1ccc(NS(=O)(=O)c2ccc(N3CCOCC3)c(NC(=O)c3ccc(F)cc3)c2)cc1	-179

Screening results: PubChem BioAssay, Broad Institute
